Measured values from PubChem BioAssay.
Activity calls are given as the source filed them. Unless noted, how the calls were made is not given here.

Assays:
[1] = tested on: Wnt5a (protein binding on small-molecule microarray); test: Wnt5a binders on small-molecule microarray, primary screen, biophysical, 635/667 nm fluorescence (AID 1142); settings: 635 nm fluorescence, higher = more signal;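 further: fluorescence read at 667 nm with signal to noise per printed feature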
[2] = cell viability in Huh7 cells, primary screen, cytotoxicity control for HCV replication inhibitor project, CellTiter-Glo luminescence, basal, 48 h (AID 1143); settings: Huh7 HCV replicon, higher = more signal, called active from +8 up or from −8 down;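 further: Huh7 hepatoma cells carrying a hepatitis C replication reporter with no stimulus; test concentration not given here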
[3] = P. aeruginosa biofilm formation inhibitors, primary screen, PAO1 strain, BacTiter-Glo luminescence, LB-PBS (AID 1144); settings: 12 h, higher = more signal
[4] = CREB reporter modulators without forskolin, primary screen, cell-based, PC12, CRE-LacZ reporter, unstimulated (AID 1145); settings: no forskolin, luminescence, 4.5 h, higher = more signal, called active from +8 up or from −8 down
[5] = CREB reporter modulators under forskolin, primary screen, cell-based, PC12, CRE-LacZ reporter, forskolin-stimulated (AID 1146); settings: luminescence, 4.5 h, higher = more signal, called active from +8 up or from −8 down;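 further: PC12 cells with 6xCRE LacZ reporter stimulated by forskolin 10 µM; beta-galactosidase reporter signal reflecting CREB driven transcription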
[6] = target: Streptavidin (Streptomyces avidinii) (UniProt P22629); test: streptavidin binders on small-molecule microarray, primary screen, artefact control for SMM compound annotation, biophysical, 635/667 nm fluorescence (AID 1147); settings: streptavidin binding, higher = more signal;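 further: signal reflects streptavidin binding to arrayed compounds as a control protein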
[7] = small-molecule binders of probe aInhba, primary screen, biochemical, small-molecule microarray, 635/667 nm fluorescence (AID 1148); settings: higher = more signal;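 further: score merges 667nm spot fluorescence with signal-to-noise for antibody binding to printed compounds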
Torsin-1A (Homo sapiens) [8] = target: Torsin-1A (Homo sapiens) (UniProt O14656); test: torsin A binders from cell lysate, primary screen, small-molecule microarray, wild-type, 635/667 nm (AID 1149); settings: COS7 hTOR1A-WT lysate, 635 nm fluorescence, higher = more signal
Torsin-1A (Homo sapiens) [9] = target: Torsin-1A (Homo sapiens) (UniProt O14656); test: small-molecule binders of mutant TOR1A in lysate, primary screen, cell lysate, small-molecule microarray, COS7 lysate, 635/667 nm fluorescence (AID 1150); settings: COS7 hTOR1A mutant lysate, 635 nm fluorescence, higher = more signal;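 further: score pools 667 nm emission and signal to noise measuring lysate protein binding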
[10] = tested on: Sonic hedgehog protein (Shh); test: small-molecule binders of Shh protein, primary screen, biochemical, small-molecule microarray, 635/667 nm fluorescence (AID 1151); settings: small-molecule microarray binding, 635 nm fluorescence; higher = more signal;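 further: Shh protein binding to compounds spotted on small-molecule microarray slides; score combines spot fluorescence intensity with signal-to-noise across triplicate slides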
[11] = E. coli DRC41 culture turbidity changes, primary screen, E. coli filamentation inducer project, strain DRC41, OD650, 48 h (AID 1152);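 further: E. coli MC1000 strain DRC41 lacking acrAB efflux pump and sulA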; settings: E. coli DRC41 (acrAB sulA), higher = more signal, called active from +8 up or from −8 down
[12] = small-molecule binders of probe aLefty1, primary screen, biochemical, small-molecule microarray, 635/667 nm fluorescence (AID 1153); settings: higher = more signal;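 further: score merges spot fluorescence with signal-to-noise ratio from the scanned slide images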
[13] = PSAC antagonists in infected red cells, primary screen, cell-based, P. falciparum Indochina, OD700, 1 h (AID 1154); settings: P. falciparum Indochina infected RBC osmotic lysis, higher = more signal, called active from +8 up or from −8 down
[14] = PSAC antagonists in infected red cells, primary screen, cell-based, P. falciparum Indochina, OD700, 2 h (AID 1155);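 further: lysis reports solute entry through the parasite surface anion channel PSAC; channel blockers reduce lysis of infected cells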; settings: P. falciparum Indochina infected erythrocytes, osmotic lysis OD700; higher = more signal, called active from +8 up or from −8 down
[15] = osmotic lysis modulators in infected erythrocytes, primary screen, PSAC antagonist project, cell-based, P. falciparum Indochina, OD700, 3 h (AID 1156); settings: higher = more signal, called active from +8 up or from −8 down
[16] = PSAC antagonists in infected red cells, primary screen, cell-based, P. falciparum Indochina, OD700, 18 h (AID 1157); settings: P. falciparum Indochina infected erythrocytes, osmotic lysis OD700, 18 h; higher = more signal, called active from +8 up or from −8 down
[17] = modulators of S6 phosphorylation in cells, primary screen, cell-based, A549, cytoblot, luminescence, serum-stimulated (AID 1158); settings: A549 phospho-S6 cytoblot, 5 h, higher = more signal;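 further: serum-stimulated A549 lung adenocarcinoma cells; signal is phosphorylated S6 detected by cytoblot immunostaining with HRP secondary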
[18] = target: NADPH oxidase 2 (Homo sapiens) (UniProt P04839); test: NOX2-dependent H2O2 signal modulators, primary screen, NOX inhibitor project, cell-based, HEK293-NOX2, PMA-stimulated, Amplex Red fluorescence (AID 1159); settings: 45 min, higher = more signal, called active from +8 up or from −8 down; further: test concentration not given here
[19] = target: NADPH oxidase 4 (Homo sapiens) (UniProt Q9NPH5); test: NOX4-dependent H2O2 signal modulators, primary screen, NOX inhibitor project, cell-based, HEK293-NOX4, tetracycline-induced, Amplex Red fluorescence (AID 1160); settings: 45 min, higher = more signal, called active from +8 up or from −8 down
[20] = target: NADPH oxidase 5 (Homo sapiens) (UniProt Q96PH1); test: NOX5-dependent H2O2 signal modulators, primary screen, NOX inhibitor project, cell-based, HEK293-NOX5, Amplex Red fluorescence (AID 1161); settings: HEK293-NOX5, ionomycin, 45 min, higher = more signal
Sequence of NADPH oxidase 5 (Homo sapiens) (Q96PH1 whole entry, looked up): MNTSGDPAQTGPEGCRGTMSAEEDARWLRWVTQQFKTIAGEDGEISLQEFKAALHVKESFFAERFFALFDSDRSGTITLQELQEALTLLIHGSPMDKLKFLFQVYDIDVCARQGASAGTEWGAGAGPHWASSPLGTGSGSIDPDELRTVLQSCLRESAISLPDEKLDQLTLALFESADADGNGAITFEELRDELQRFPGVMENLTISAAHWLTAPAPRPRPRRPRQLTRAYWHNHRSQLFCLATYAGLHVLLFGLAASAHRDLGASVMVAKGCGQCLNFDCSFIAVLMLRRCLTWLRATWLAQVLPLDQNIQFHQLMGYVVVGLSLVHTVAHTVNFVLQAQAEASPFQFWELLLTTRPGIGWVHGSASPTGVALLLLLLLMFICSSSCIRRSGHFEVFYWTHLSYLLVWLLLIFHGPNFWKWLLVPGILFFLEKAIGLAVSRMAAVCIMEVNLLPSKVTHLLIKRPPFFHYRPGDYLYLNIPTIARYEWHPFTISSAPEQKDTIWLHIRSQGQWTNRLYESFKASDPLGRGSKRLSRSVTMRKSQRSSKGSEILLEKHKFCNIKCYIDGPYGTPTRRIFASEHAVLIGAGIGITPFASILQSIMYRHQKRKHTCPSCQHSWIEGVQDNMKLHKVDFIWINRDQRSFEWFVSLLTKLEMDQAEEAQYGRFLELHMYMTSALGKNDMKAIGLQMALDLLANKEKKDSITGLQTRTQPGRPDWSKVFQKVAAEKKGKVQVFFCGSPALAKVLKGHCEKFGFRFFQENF

Sequence of NADPH oxidase 4 (Homo sapiens) (Q9NPH5 whole entry, looked up): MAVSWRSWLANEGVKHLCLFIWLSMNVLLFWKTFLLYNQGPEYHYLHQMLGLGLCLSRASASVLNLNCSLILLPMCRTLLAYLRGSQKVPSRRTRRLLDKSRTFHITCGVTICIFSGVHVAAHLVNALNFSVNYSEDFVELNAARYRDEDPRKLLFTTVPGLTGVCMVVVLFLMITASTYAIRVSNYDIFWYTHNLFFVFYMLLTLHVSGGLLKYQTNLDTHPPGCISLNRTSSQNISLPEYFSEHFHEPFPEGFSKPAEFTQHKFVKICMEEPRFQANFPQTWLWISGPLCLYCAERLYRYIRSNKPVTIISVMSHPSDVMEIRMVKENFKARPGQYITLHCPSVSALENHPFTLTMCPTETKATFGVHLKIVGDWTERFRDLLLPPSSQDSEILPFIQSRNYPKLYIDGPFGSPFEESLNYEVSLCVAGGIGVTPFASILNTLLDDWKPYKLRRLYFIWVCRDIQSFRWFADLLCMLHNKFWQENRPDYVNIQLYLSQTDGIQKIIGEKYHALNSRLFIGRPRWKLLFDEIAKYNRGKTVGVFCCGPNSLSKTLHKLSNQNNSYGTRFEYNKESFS
Sequence of Streptavidin (Streptomyces avidinii) (P22629 whole entry, looked up): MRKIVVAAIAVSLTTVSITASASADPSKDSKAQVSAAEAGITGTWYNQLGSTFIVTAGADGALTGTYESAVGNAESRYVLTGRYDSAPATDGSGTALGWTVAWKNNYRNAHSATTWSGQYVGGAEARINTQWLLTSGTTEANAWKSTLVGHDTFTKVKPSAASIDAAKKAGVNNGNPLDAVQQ
Sequence of NADPH oxidase 2 (Homo sapiens) (P04839 whole entry, looked up): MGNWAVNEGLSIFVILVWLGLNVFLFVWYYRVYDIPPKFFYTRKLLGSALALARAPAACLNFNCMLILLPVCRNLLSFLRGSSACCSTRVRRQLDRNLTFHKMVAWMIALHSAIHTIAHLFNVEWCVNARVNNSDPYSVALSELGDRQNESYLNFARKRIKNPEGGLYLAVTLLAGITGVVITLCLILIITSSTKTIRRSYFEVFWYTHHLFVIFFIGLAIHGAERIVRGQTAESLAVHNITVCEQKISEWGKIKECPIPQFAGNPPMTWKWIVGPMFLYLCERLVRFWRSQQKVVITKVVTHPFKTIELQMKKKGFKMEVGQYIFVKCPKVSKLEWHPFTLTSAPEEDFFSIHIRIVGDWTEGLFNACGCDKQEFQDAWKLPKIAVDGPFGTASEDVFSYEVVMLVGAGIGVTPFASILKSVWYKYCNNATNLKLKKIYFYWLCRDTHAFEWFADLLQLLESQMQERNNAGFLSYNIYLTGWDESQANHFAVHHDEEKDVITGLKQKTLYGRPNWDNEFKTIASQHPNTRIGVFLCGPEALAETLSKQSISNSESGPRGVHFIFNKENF
Sequence of Torsin-1A (Homo sapiens) (O14656 whole entry, looked up): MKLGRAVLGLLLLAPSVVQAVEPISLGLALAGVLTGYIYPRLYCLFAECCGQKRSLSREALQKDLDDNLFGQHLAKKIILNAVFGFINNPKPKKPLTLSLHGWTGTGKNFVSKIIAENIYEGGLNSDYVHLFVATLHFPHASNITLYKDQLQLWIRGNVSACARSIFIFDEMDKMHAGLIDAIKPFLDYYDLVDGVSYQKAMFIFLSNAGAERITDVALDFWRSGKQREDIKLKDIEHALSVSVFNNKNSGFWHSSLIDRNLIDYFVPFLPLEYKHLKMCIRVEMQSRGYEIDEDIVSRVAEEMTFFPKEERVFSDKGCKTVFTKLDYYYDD

SMILES | composite z-score [1] | z-score [2] | z-score [3] | z-score [4] | z-score [5] | composite z-score [6] | composite z-score [7] | composite z-score (Torsin-1A (Homo sapiens) [8]) | composite z-score (Torsin-1A (Homo sapiens) [9]) | composite z-score [10] | z-score [11] | composite z-score [12] | z-score [13] | z-score [14] | z-score [15] | z-score [16] | z-score [17] | z-score [18] | z-score [19] | z-score [20]
COC(=O)CC=C[C@@H](C)[C@@H](C=NOC[C@@H](O)[C@H]1O[C@@H]2OC(C)(C)O[C@@H]2[C@H]1O)OC | 0.183 | 0.559 (inactive) | 0.601 (inactive) | -0.0545 (inactive) | 0.0127 (inactive) | 0.271 | -0.149 | -0.104 | 0.162 | 0.867 | 0.29 (inactive) | -0.0603 | 0.332 (inactive) | 0.453 (inactive) | 0.141 (inactive) | 0.443 (inactive) | -0.332 | 0.144 (inactive) | -0.51 (inactive) | 0.15
COc1ccc(COC(=O)NN=C2C[C@@H](O)[C@@H](O)[C@@H]3[C@@H]4C(=O)N(C[C@@H]5CCCO5)C(=O)[C@@H]4CC[C@@H]23)cc1 | 0.0073 | 0.0894 (inactive) | 1.2 (inactive) | 0.338 (inactive) | -0.959 (inactive) | 0.662 | -0.15 | 1.2 | 1 | 0.0407 | 1.08 (inactive) | -0.235 | 3.44 (inactive) | 0.415 (inactive) | 1.3 (inactive) | 0.18 (inactive) | -0.0088 | -0.682 (inactive) | 0.995 (inactive) | -0.0772
CCCNC(=O)OC[C@H]1O[C@H](CCON=C[C@@H](C)[C@H](OCc2ccccc2)C(C)C)C=C[C@@H]1Oc1ccc(OC)cc1 | -0.146 | -1.1 (inactive) | -0.107 (inactive) | 1.28 (inactive) | -0.0248 (inactive) | -0.19 | -0.104 | -0.0998 | 0.733 | 0.0021 | -0.103 (inactive) | -0.105 | 1.77 (inactive) | -1.58 (inactive) | 0.141 (inactive) | -2.55 (inactive) | 2.11 | -1.7 (inactive) | 0.368 (inactive) | -0.574
CCOC(=O)[C@H](CC(C)C)NC(=O)CCC1CC(OC(=O)NCc2ccc3c(c2)OCO3)CC2(CCCC(COC(=O)NCCC(C)C)O2)O1 (stereo not given in full) | 0.0093 | -0.172 (inactive) | -0.32 (inactive) | -0.889 (inactive) | 0.128 (inactive) | 0.0476 | -0.128 | -0.0916 | -0.0963 | 0.54 | -0.213 (inactive) | -0.768 | 2.17 (inactive) | -0.299 (inactive) | -0.443 (inactive) | 0.0255 (inactive) | -0.0096 | 0.246 (inactive) | 0.115 (inactive) | 0.165
CC(CCC(=O)OC[C@H]1O[C@H](C#Cc2ccccc2)C=C[C@@H]1Oc1ccc(C)cc1)=NO[C@H](C)c1cn([C@@H]2COC[C@H]2O)nn1 | -0.0352 | -0.783 (inactive) | -0.763 (inactive) | 3.17 (inactive) | -0.0087 (inactive) | 0.197 | -0.101 | 0.587 | 0.326 | 0.39 | -0.6 (inactive) | -0.191 | 26.8 (active) | 3.78 (inactive) | 1.38 (inactive) | -0.643 (inactive) | 1.2 | -2.39 (inactive) | -0.358 (inactive) | -3.36
COC(=O)[C@H](C)NC(=O)CCC1CC(OC(=O)NCc2cccc3ccccc23)CC2(CCCC(COC(=O)NCCOc3ccccc3)O2)O1 (stereo not given in full) | 0.029 | -2.56 (inactive) | 0.0153 (inactive) | -0.709 (inactive) | 0.222 (inactive) | 0.688 | -0.025 | 0.182 | -0.13 | 0.334 | -0.677 (inactive) | -0.186 | 7.46 (inactive) | 0.622 (inactive) | -0.363 (inactive) | 0.346 (inactive) | 0.152 | 0.00289 (inactive) | -0.292 (inactive) | -0.19
C=CC[C@@H]1C=C[C@H](ON=C[C@@H](NS(=O)(=O)c2ccc(C)cc2)[C@H](C)C=CCC(=O)OC)[C@@H](CO)O1 | -0.116 | 0.182 (inactive) | 1.33 (inactive) | 0.848 (inactive) | 0.983 (inactive) | -0.407 | 0.138 | 0.359 | 0.634 | 0.416 | 0.171 (inactive) | -0.191 | 1.16 (inactive) | 0.278 (inactive) | 0.0436 (inactive) | 0.343 (inactive) | -0.738 | -0.0272 (inactive) | 0.118 (inactive) | -0.286
COc1ccc(COC(=O)NN=C2C[C@@H](O)[C@@H](O)[C@@H]3[C@@H]4C(=O)N(Cc5ccc6c(c5)OCO6)C(=O)[C@@H]4CC[C@H]23)cc1 | -0.343 | 0.0813 (inactive) | 0.939 (inactive) | 0.96 (inactive) | 0.0695 (inactive) | 0.61 | 0.0018 | -0.878 | -0.647 | -1.32 | 0.701 (inactive) | 0.781 | 15.7 (active) | 2.17 (inactive) | 0.18 (inactive) | 0.845 (inactive) | 0.767 | -0.657 (inactive) | 0.186 (inactive) | 0.138
